# Many of the other results were omitted from the sample, so hits are more common in it than they were.
# Pf Dd2 inh – Plasmodium falciparum Dd2 growth inhibition. P. falciparum Dd2 growth, SYBR Green, 72 h. Potency, µM (doses to about 28.9 µM), for inactives: top-dose activity, negative = inhibition, hits mostly inhibitors. 120,000 tested, 4.3% active. AID 1347417; active means well fitted inhibition curve with a large enough effect;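 further: plate controls were DMSO vehicle for no effect and reference drug for full effect; nearly all actives have a fitted effect of over 65% in size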
#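 Readout: SYBR Green fluorescence, 485 nm excitation, 535 nm emission, after ~16 h lysis at 37C. Before that, Dd2-infected red cells (2.5% hematocrit) grew 72 h with compound, 29 uM top final concentration.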
# * = called active by the depositor; i = inactive; ! = not confirmed by another sample; [ ] = dose if it differs, or a comment. Potency means the concentration at half of the fitted maximal effect.
SMILES,Pf Dd2 inh
O=C(N[C@H](Cc1ccccn1)C1CC(O)C1)c1cccc(-n2cnnc2)c1 (stereo partly drawn),2.4%
CCc1ccc(C(=O)N2CCC3(CC2)N=C(c2cccc(Br)c2)NO3)cc1,-12.9%
COc1cccc(N2CCN(C(=O)C3CC(=O)N(c4n[nH]c5cccc(F)c45)C3)CC2)c1 (stereo not drawn),-7.8%
OC[C@@H]1CN(C2CCC2)C[C@H]1c1nc(-c2ccncc2)no1,1.1%
C=Cc1ccc(CSc2nc(-c3ccc(OC)cc3)nc3c2Cc2c(CO)cnc(C)c2O3)cc1,3.16µM*
COc1ccc2c(c1)C=C(CN1CCCC(O)(CN(C)C)C1)CO2 (stereo not drawn),-15.7%
COc1ccc(CNC(=O)[C@@H]2CCC[C@@H](NC(=O)c3nc4ccccc4s3)CN(C)C(=O)C2)cc1,-15.6%
C[S+](=O)([O-])N1CC2ON=C(C(=O)NCc3ccc(F)cc3)C2C1 (stereo not drawn),13.3%
COc1ccc(C(=O)N2CCCCCNC(=O)[C@@H]3CCC[C@@H]32)c(OC)c1,7.5%
COCCOc1cc(=O)n2c(c1C(=O)Nc1cccc(OC)c1)CCOCC2,-5.8%
CCC(=O)N1CCc2cc(Br)cc(S(=O)(=O)CCC(=O)Nc3cccc(C)c3C)c21,-1.8%
CC(=O)NC1(C)CN(Cc2ccc(-c3cccc(C(F)(F)F)c3)s2)C1,7.08µM*
Cc1c(Cl)cccc1NC(=O)c1ccc(C(=O)Nc2cccc(Cl)c2C)cc1,29.6%
CCOC(=O)c1ccc(NC(=O)c2ccc3c(c2)N(CC)C2CCCCN2C3=O)cc1 (stereo not drawn),-8.4%
O=C(Cn1nc2n(c1=O)CCCCC2)NCc1ccc2c(c1)OCO2,-23.1%
Cc1cccc(CN2CCNc3cnc(Oc4ccccc4)cc3C2)c1,-0.6%[44.1 µM]
CCn1cc(S(=O)(=O)N2C[C@@H](Oc3ccccc3)C[C@H]2C(=O)N2CCCC2)cn1,-14.8%
O=C(Cc1ccccc1F)N1CCC(c2nc3c(nnn3Cc3cccc(Cl)c3)c(=O)[nH]2)CC1,10µM*
Cc1ccc(-n2c(C3CCN(C(=O)Cc4ccccc4C)CC3)n[nH]c2=O)cc1,i
Cc1c(Cl)cccc1NC(=O)C(C)n1c(=O)cc(-c2ccccc2)c2c(C)nn(C)c21 (stereo not drawn),i
O=[S+]1([O-])NCC2(CCN(Cc3ccccn3)C2)Nc2ccccc21 (stereo not drawn),i
COCCn1c(C)cc(C(=O)N2CCC[C@H](n3c(=O)n(C)c4cccnc43)C2)c1C,-9.2%
CN(CCN1CCOCC1)C(=O)c1cc(COc2cccc(F)c2)[nH]n1,-20.5%
CN(CC1CCOCC1)C(=O)c1cccs1,-1.0%
O=C(O)Cn1nc(-c2ccccc2)nc1C1CC(=O)N(Cc2cccnc2)C1 (stereo not drawn),-0.6%
SMILES,Pf Dd2 inh
CCn1cc(-c2ccc(OC)cc2)cc1C(=O)NC(C)c1cccnc1 (stereo not drawn),-21.6%
CCN(Cc1nccn1C)C(=O)c1ccc(NC[C@H]2C[C@H]3C=C[C@H]2C32CC2)nc1,i
CCN(CC)C(=O)c1onc(-c2ccc(OC)cc2)c1[C@H](C)O,-14.6%[44.1 µM]
COc1cccc(-c2nc3cc4c(cc3cc2CN2CCCOCC2)OCO4)c1OC,-2.7%
Cc1c(C(=O)Nc2ccccc2Br)oc2ccc(S(=O)(=O)N3CCOCC3)cc12,-2.7%
O=C(NCC1(COc2ccc(C(F)(F)F)cn2)C[C@@H](O)[C@@H](O)C1)C1CC1 (stereo partly drawn),9.9%[44.1 µM]
Cc1nc(-c2ccccc2)n(CC(=O)Nc2ccc(F)c(Cl)c2)c(=O)c1CCO,8.91µM*
COc1ccc(Nc2cc(C(=O)NCCCN3CCN(c4ccccc4F)CC3)c3ccccc3n2)c(OC)c1,10µM*
COc1ccc(OC)c(CCNC(=O)c2cnn(-c3ccc(C)cc3C)c2C2CCN(C(=O)OC(C)(C)C)CC2)c1,-12.3%
COc1cccc(CNCCSc2nnnn2C)c1OCc1ccc(F)cc1,-6.8%
O=C(NC1CCCCCC1)c1ccc2c(c1)sc1nc(-c3ccccc3)cn12,10µM*
CCn1cc(S(=O)(=O)c2cccc(C)c2)c(=O)c2cc(F)c(N3CCCC(C)C3)cc21 (stereo not drawn),76.6%
CC1=Nc2cc(C(=O)NC3CCCC3)ccc2Sc2ccc(Br)cc21,7.94µM*
Cc1ccc(C)c(N2CCN(CCCNC(=O)c3cnn(-c4ccccc4Cl)c3C3CCN(C(=O)OC(C)(C)C)CC3)CC2)c1,2.24µM*
COc1cccc(CN2C(=O)OC3(CCN(Cc4ccccc4OC)CC3)C2(C)c2cccnc2)c1 (stereo not drawn),1.12µM*
CN1CCCCCCN(C(=O)c2ccccn2)[C@H]2CCC[C@H]2C1=O,-0.2%
COc1ccc(-c2nc(C3CC3)nc3c2CCN(C(=O)c2ccc4c(c2)OCO4)CC3)cc1,11.2µM*
COc1coc(C(=O)N2CCCC(c3ccccc3)(c3ccccc3)C2)cc1=O,-5.1%
CC1=C[C@@H](CNC(=O)C2CC2)[C@H](C(C)C)C[C@H]1Cc1nnc(-c2ccccc2F)o1,15.8µM*
CC(C)CNC(=O)N1CCC(CCOc2ccc(F)cc2)C1 (stereo not drawn),i
N#C/C(=C\c1ccc(-c2cccc(Cl)c2)o1)C(=O)Nc1cccc(C(F)(F)F)c1,17.3%
Cc1cccc(OCCc2noc(C3CN(C(=O)c4cccnc4C)C3)n2)c1,-6.7%
CCCC(=O)N1CCC(O)(c2ccccc2)[C@H](N2CCCC2)C1 (stereo partly drawn),i[5.79 µM]
COc1cc2c(cc1CN1CCC3(CCCNC3)C1)OCCCO2 (stereo not drawn),-5.0%
O=C(O)CCC(=O)N1Cc2ccccc2CC2(CCCN(Cc3cccnc3)C2)C1 (stereo not drawn),7.6%
SMILES,Pf Dd2 inh
CCc1ccccc1NC(=O)c1sc2nc(C)cc(COC)c2c1N,-9.4%
Cc1cccc2sc(N(Cc3cccnc3)C(=O)CCc3ccccc3)nc12,3.98µM*
O=C(Nc1ccccc1)c1cnc2n1CCN(Cc1cccc(OC(F)(F)F)c1)CC2,-12.6%[44.1 µM]
O=C1N(CC2CCOCC2)CCOC12CCN([S+](=O)([O-])c1ccccc1)CC2,-2.4%[44.1 µM]
O=C(CC(c1ccc(F)cc1)c1cn(Cc2ccccc2)c2ccc([N+](=O)[O-])cc12)N1CCCC1 (stereo not drawn),-2.4%
O=C(NC1CCCCC1)N1Cc2[nH]cnc2C[C@H]1c1nc(-c2ccc(Cl)cc2)no1,-24.1%[44.1 µM]
COc1ccc(CNC(=O)N2[C@H]3CC[C@@H]2c2cncnc2C3)cc1,-1.2%
Cc1ccc(Nc2c(-c3ccsc3)nc3c(C)cccn23)cc1,i
COc1ccc(C(=O)N2CCC(c3n[nH]c(=O)n3-c3ccccc3)CC2)c(OC)n1,8.2%
CC(C)(C)OC(=O)N1CCC(c2c(C(=O)N3CCN(C(=O)c4ccco4)CC3)cnn2-c2ccccc2)CC1,-9.4%
CCOc1cc(=O)n2c(c1C(=O)Nc1cc(OC)ccc1OC)CCCC2,12.4%
Cc1cc(C)c(Cn2c(C3CC(=O)N(c4ccc(F)cc4)C3)nc3ccccc32)c(C)c1 (stereo not drawn),i
COc1cccc(-c2nc(-c3nnn4c3COC(c3ccccc3Cl)C4)no2)c1 (stereo not drawn),i
O=C(CSc1nc2c(oc3ccccc32)c(=O)n1-c1ccccc1F)Nc1ccccc1,-11.6%
Cc1ccc2nc(C3CCCN(CC4CCCC4)C3)[nH]c(=O)c2c1 (stereo not drawn),8.91µM*!
COc1ccc([C@@H](NC(=O)c2ccn[nH]2)C2CC(O)C2)cn1 (stereo partly drawn),-1.9%
CN(C)c1nccnc1OC1CCN(C(=O)c2ccccn2)C1 (stereo not drawn),-13.0%
COc1cccc(NC(=O)CN2C(=O)NC3(CCC(C)CC3)C2=O)c1 (stereo not drawn),-26.1%

# Source: PubChem (National Center for Advancing Translational Sciences (NCATS))
